Screening data as filed in PubChem BioAssay.
Hits are enriched below; roughly 1.4% of the tested compounds scored in any of these assays.
HTR5A inv ag: inverse agonist of human HTR5A in OPRM1-OPRD1 counter-screen; P47898; 0.083% of 340,000 active; HTR5A cell line, luminescence, inverse agonism; AID 504634; inhibition, % at 9.3 µM; in the data active means inhibition mostly above about 23%, no sharp cut-off; inactive means mostly below about 18%;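 further: 0% = cells with DMSO and 100% = no-cell wells with DMSO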
Target sequence (P47898 whole entry, looked up): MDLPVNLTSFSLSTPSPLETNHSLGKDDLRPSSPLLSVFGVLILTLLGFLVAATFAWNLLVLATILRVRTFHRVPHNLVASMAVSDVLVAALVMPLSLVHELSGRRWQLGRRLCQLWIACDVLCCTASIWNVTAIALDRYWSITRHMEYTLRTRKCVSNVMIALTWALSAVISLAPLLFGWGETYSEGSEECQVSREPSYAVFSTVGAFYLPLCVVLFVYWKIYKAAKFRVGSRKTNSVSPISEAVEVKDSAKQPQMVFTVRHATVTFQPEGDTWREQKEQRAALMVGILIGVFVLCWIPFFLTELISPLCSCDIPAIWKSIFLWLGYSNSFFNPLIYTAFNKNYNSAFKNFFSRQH
MIN6 prolif: inducers of beta-cell replication in MIN6 cells. proliferation, % at 10 µM. 0.29% of 330,000 active. MIN6 cells proliferation, ATPlite luminescence, 48 h; cells starved in 0.2% serum; 100% = growth in 10% serum;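 active means compounds whose signal lies at least 3.5 SD above the mean of all wells on their plate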;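 further: 0% = DMSO-treated cells in low-serum medium and 100% = 10% serum control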
HTR5A ag: counter-screen for OPRM1-OPRD1 agonists: human HTR5A agonism; P47898; HTR5A agonist assay, luminescence, cell-based; activation, % at 9.3 µM; 0.61% of 340,000 active; in the data active means activation mostly above about 9.5%, no sharp cut-off; inactive means mostly below about 7.6%;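 further: 0% = cells with vehicle only and 100% = reference agonist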
OPRM1-OPRD1 inv: inverse agonist of human OPRM1-OPRD1 heterodimerization | P35372+P41143 | cell-based MOR-DOR heterodimer luminescence, inverse agonism | inhibition, % at 9.3 µM | 0.21% of 340,000 active; in the data active means inhibition above about 22%, passing the limit was not always enough;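 further: 0% = cells with DMSO and 100% = wells without cells with DMSO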
MOR-DOR ag-1: agonists of human mu-delta opioid receptor heterodimerization. activation, % at 9.3 µM. 0.3% of 340,000 active. cells, OPRM1-OPRD1 heterodimerization, luminescence. AID 504326;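 further: 0% = vehicle-treated cells and 100% = reference agonist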
p-CIP stab down: p/CIP protein destabilization; AID 1984; decrease of EGFP signal, % at 10 µM; Q05BA5; 0.01% of 290,000 active; F442A p/CIP-EGFP cells, EGFP fluorescence, 16 h;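 active means EGFP signal decrease of at least 30% at 10 µM or well 3 SD below plate mean, unless failing retest; inactive means the rest, including hits failing retest or dose response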
MOR-DOR ag-2: counter-screen for HTR5A agonists: OPRM1-OPRD1 heterodimerization agonism | shares compounds with HTR5A ag | U2OS counter-screen cells, complementation luminescence, 3 h | activation, % at 9.3 µM | 13% of 800 active | AID 504913
HTR5A ag confirm: HTR5A (human) agonism, confirmation; 17% of 800 active; activation, % at 9.3 µM; HTR5A agonist cell assay, luminescence; shares compounds with HTR5A ag; AID 504915; in the data active means activation above about 17%;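 further: 0% = cells with vehicle only and 100% = full reference agonist response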
Active calls of the source: *; nt = no result given. Unless noted, no stated cut-off is given here; in the data, active means activation above about 18%; inactive means the rest.

SMILES | HTR5A inv ag | MIN6 prolif | HTR5A ag | OPRM1-OPRD1 inv | MOR-DOR ag-1 | p-CIP stab down | MOR-DOR ag-2 | HTR5A ag confirm
CCN(CC)c1ccc(C(=O)O)cc1 | -21 | -1 | 0 | 12 | -2 | -3 | nt | nt
Cc1c(NC(=O)Oc2ccccc2)sc(=S)n1C | -34 | -3 | 15* | 27 | -6 | -9 | 0 | 43*
Cn1c(N)c(C(=O)COC(=O)C2(c3ccc(Cl)cc3)CCCC2)c(=O)n(C)c1=O | -15 | -3 | 7 | -6 | 1 | -4 | nt | nt
CN1CCN(S(=O)(=O)c2ccc(NC(=O)Nc3cccc(Cl)c3)cc2)CC1 | -89 | -5 | 17* | -33 | 6 | -4 | 8 | 7
Nc1ccccc1-c1nnc(SCc2ccccc2F)[nH]c1=O | -3 | 0 | 6 | -1 | 0 | -20 | nt | nt
CCCCC(CC)CNC(=O)CN1C(=O)NC2(CCc3ccccc32)C1=O (stereo unspecified) | -19 | -3 | 7 | -4 | 0 | -14 | nt | nt
O=S(=O)(NCc1ccc2c(c1)OCO2)c1ccc(F)c(F)c1 | -19 | -1 | 15* | 6 | -1 | -6 | 1 | 2
CC1CCCC(NC(=O)COC(=O)c2cc(S(=O)(=O)N3CCOCC3)ccc2F)C1C (stereo unspecified) | -47 | -4 | 18* | 0 | 0 | nt | 4 | 6
Cc1cc(C(C)(C)C)cc(C)c1CC1=NCCN1 | -236 | -6 | 90* | 4 | -1 | -1 | 0 | 90*
C#CCNCCS(=O)(=O)N(Cc1ccc(Br)cc1)[C@@H](CC(C)C)C(=O)O | -10 | nt | 3 | 8 | -2 | nt | nt | nt
Cc1ccc(NC(=O)CN(C)C(=O)C(C)N2CCN(Cc3ccccc3C)CC2)cc1 (stereo unspecified) | 6 | -1 | -3 | 5 | -1 | nt | nt | nt
O=C(O)c1ccccc1C(=O)Nc1ccc(Br)c(C(F)(F)F)c1 | -5 | -1 | -4 | 6 | -1 | -13 | nt | nt
COc1cccc(N2CCN(Cc3ccco3)CC2)c1 | -43 | 1 | 15* | 7 | -1 | 1 | 1 | -6
O=C(OCc1nnc(-c2ccc(Cl)cc2)o1)c1ccc(O)cc1 | -10 | -1 | 4 | 10 | -2 | -6 | nt | nt
O=C(c1ccccc1)C(Nc1cccc([N+](=O)[O-])c1)c1ccccc1 (stereo unspecified) | 10 | nt | -3 | -17 | 3 | nt | nt | nt
COc1ccc(C)cc1NC(=O)CSc1nnc(-c2ccc(Br)cc2)o1 | -17 | -3 | 22* | -9 | 2 | -12 | 2 | 2
CCN1CCN(c2cc(-c3ccccc3)nc3cc(-c4cccc(F)c4)nn23)CC1 | -8 | -4 | 14* | -45 | 10 | -7 | 11 | -3
CCOc1ccc(OCC(=O)N(CCC2=CCCCC2)c2c(N)n(Cc3ccccc3)c(=O)[nH]c2=O)cc1 | 0 | -7 | 0 | -9 | 2 | nt | nt | nt
CCCCCCOc1ccc(NC(=O)CC2C(=O)N(CC)C(=S)N2Cc2ccco2)cc1 (stereo unspecified) | -34 | 0 | 15* | -16 | 3 | 0 | -1 | -9
CC1CCCC(NC(=O)CSc2n[nH]c(=O)n2Cc2ccccc2)C1C (stereo unspecified) | nt | 0 | nt | nt | nt | nt | nt | nt
O=C(COc1ccccc1Cl)Nc1ccc(NC(=O)c2ccco2)cc1 | 2 | 0 | -1 | 14 | -3 | -6 | nt | nt
CCOc1ccc2cc(C#N)c(SCC(=O)N3CCOCC3)nc2c1 | -33 | -2 | 13 | -7 | 1 | -14 | nt | nt
COc1ccc(NC(=O)COc2cccc3c2OC(C)(C)C3)cc1OC | -67 | -4 | 26* | 1 | 0 | nt | 1 | 29*
COc1ccc(CCNC(=O)COC(=O)C2CC2)cc1OC | -17 | 1 | 4 | -10 | 2 | nt | nt | nt
Cc1ccc(S(=O)(=O)N2CCC(C(=O)OCC(=O)Nc3cc(S(C)(=O)=O)ccc3Cl)CC2)cc1C | 1 | 3 | -1 | 11 | -2 | 2 | nt | nt
CC1CN(c2ccccc2)CCN1C(=O)c1cc(COc2c(F)cccc2F)on1 (stereo unspecified) | 4 | 1 | 14* | 9 | -2 | -5 | 0 | 87*
